Laboratory results reported in PubChem BioAssay (NCATS).
“And” between values parts separate entries of the source, which are not always exact repeats. Identical values can stand only once. Records with an inconclusive call do not appear. For some of these results: Potency and affinity values are given separately. The source made the active and inactive calls. Unless noted, the rule behind the calls is not given here.

Tests used:
[1] = molecular target: T1, Hexokinase-4 (Homo sapiens) + Glucokinase regulatory protein (Homo sapiens) (UniProt P35557+Q14397); assay: qHTS assay for inhibitors of recombinant human GCK-GKRP interaction: Diaphorase-coupled assay (AID 743205; active = well fitted curve in the direction sought with a large enough effect; an effect the other way counts as inactive or inconclusive)
T1 sequence (P35557 whole entry, looked up): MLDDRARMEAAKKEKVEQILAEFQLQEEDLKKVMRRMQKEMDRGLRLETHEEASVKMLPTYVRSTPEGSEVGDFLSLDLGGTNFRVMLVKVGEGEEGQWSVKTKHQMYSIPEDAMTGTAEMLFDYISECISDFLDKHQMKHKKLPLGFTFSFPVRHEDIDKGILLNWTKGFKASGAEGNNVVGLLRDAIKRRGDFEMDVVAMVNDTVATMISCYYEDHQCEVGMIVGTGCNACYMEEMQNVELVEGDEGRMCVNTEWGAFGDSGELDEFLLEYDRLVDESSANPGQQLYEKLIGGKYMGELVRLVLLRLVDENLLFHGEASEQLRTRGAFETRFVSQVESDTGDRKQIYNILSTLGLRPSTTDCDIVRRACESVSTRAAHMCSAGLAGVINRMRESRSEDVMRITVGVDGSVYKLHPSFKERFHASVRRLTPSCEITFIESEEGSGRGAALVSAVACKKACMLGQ
T1 sequence (Q14397 whole entry, looked up): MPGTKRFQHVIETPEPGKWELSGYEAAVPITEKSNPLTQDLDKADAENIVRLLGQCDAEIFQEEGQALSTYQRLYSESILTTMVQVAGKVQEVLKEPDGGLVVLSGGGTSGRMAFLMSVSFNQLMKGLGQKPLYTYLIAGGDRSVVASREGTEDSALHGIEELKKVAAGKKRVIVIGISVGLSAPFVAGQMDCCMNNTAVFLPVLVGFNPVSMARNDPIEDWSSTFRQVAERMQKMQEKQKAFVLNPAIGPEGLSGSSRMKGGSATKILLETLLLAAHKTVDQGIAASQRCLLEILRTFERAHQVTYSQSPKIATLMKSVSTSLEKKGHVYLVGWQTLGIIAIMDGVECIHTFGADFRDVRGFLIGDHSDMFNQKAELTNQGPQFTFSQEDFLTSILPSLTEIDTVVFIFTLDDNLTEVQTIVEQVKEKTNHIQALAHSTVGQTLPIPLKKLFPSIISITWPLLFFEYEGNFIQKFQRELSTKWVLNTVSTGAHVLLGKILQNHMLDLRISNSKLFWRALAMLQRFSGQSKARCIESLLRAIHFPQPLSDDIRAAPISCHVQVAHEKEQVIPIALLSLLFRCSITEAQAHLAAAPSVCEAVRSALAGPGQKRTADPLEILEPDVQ
Outline: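 Inhibitors of the GCK–GKRP complex relieve GKRP suppression of GCK, detected through a G6PDH–diaphorase cascade reducing resazurin. Human GST-GCK and FLAG-GKRP are used at 10 nM with 5 mM glucose and 0.4 mM ATP.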

[2] = molecular target: T1, Hexokinase-4 (Homo sapiens) + Glucokinase regulatory protein (Homo sapiens); assay: qHTS assay for inhibitors of recombinant human GCK-GKRP interaction: ADP-Glo assay (AID 743206; active = well fitted curve in the direction sought with a large enough effect; an effect the other way counts as inactive or inconclusive;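 note: plate controls were DMSO plus enzyme for no effect and no enzyme for full effect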)
Outline: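 GST-GCK and FLAG-GKRP (15 nM each in the dispensed mix, with 2 uM S6P) react with 0.4 mM ATP and 5 mM glucose (final) in Hepes pH 7.6 for 60 min at room temperature. ADP is measured by ADP-Glo luminescence.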

[3] = molecular target: T1, Hexokinase-4 (Homo sapiens) + Glucokinase regulatory protein (Homo sapiens); assay: qHTS assay for inhibitors of recombinant human GCK-GKRP interaction: HTRF assay (AID 743207; active = well fitted curve in the direction sought with a large enough effect; an effect the other way counts as inactive or inconclusive;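 note: 0% = DMSO with GCK present and -100% = DMSO wells lacking GCK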)
Outline: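 Steps: dispense GCK–GKRP complex (5 nM each, GST- and FLAG-tagged) with 2 uM S6P; pin in compounds; add XL665/Eu-cryptate-labelled antibodies; incubate 60 min at room temperature; read time-resolved FRET at 665 and 615 nm.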

[4] = qHTS Assay for Identifying Gametocytocidal Compounds (AID 743244; active = well fitted curve in the direction sought with a large enough effect; an effect the other way counts as inactive or inconclusive; note: potency is the fitted concentration of half-maximal effect;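 for max response: % is set by controls: 0 for no effect and ±100 for the full control effect; actives lower the fluorescent signal which means gametocytes are killed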); details: P. falciparum 3D7 stage III-V gametocytes, alamarBlue, 72 h; max response: stronger effect = lower value
Outline: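 P. falciparum 3D7 stage III–V gametocytes (20,000 cells/well) were exposed to compounds for 72 h at 37 °C, 5% CO2. AlamarBlue was then added for 24 h; decreased resorufin fluorescence (Ex 525/Em 598 nm) indicated loss of viability.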

[5] = qHTS profiling of the MIPE4 collection as inhibitors of Plasmodium falciparum (3D7) proliferation (AID 743344);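 note: scaled between DMSO vehicle wells and 0.29 µM artemisinin as full inhibition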; details: P. falciparum 3D7 in erythrocytes, SYBR Green DNA fluorescence, 72 h; at 28.5 µM (top of the series) unless noted
Outline: (§1)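 Erythrocytes infected with P. falciparum (0.3% parasitemia, 2.5% hematocrit) incubated with compounds 72 h at 37 C, 5% CO2. Lysis with saponin/Triton buffer containing SYBR Green I, overnight at room temperature in the dark; DNA fluorescence (485/535 nm) normalised to 0.29 uM artemisinin and DMSO.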

[6] = qHTS profiling of the MIPE4 collection as inhibitors of Plasmodium falciparum (DD2) proliferation (AID 743345); details: P. falciparum Dd2 in erythrocytes, SYBR Green DNA, 72 h; at 28.5 µM (top of the series) unless noted
Outline: as §1

[7] = qHTS profiling of the MIPE4 collection as inhibitors of Plasmodium falciparum (DD2) proliferation (Rep 2) (AID 743346); details: P. falciparum Dd2 in erythrocytes, SYBR Green DNA, 72 h; at 28.5 µM (top of the series) unless noted
Outline: as §1

[8] = qHTS profiling of the MIPE4 collection as inhibitors of Plasmodium falciparum (HB3) proliferation (AID 743347);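 note: plate controls were DMSO vehicle wells for no effect and artemisinin wells for full effect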; details: P. falciparum HB3 in erythrocytes, SYBR Green DNA, 72 h; at 28.5 µM (top of the series) unless noted
Outline: as §1

[9] = Ebola virus entry assay, green fluorescence channel
[10] = Ebola virus entry assay, blue channel fluorescence
[11] = Ebola virus entry assay, ratio channel
[12] = qHTS profiling for inhibitors of Plasmodium falciparum (3D7) proliferation (AID 743322);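 note: infected erythrocytes exposed to compound for 72 h before lysis; 100% = DMSO vehicle wells and 0% = 0.29 µM artemisinin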; details: P. falciparum 3D7 proliferation; at 28.7 µM (top of the series)
Outline: as §1

[13] = qHTS profiling for inhibitors of Plasmodium falciparum (DD2) proliferation (AID 743323); details: lower = more inhibition; at 28.7 µM (top of the series)
Outline: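 1536-well qHTS; infected RBCs 0.3% parasitemia/2.5% Hct final; cpd 72 h 37 C 5% CO2; lysis buffer + SYBR Green I, o/n RT dark; FI 485/535; norm. to 0.29 uM artemisinin and DMSO, plate-stack corrected.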

[14] = qHTS profiling for inhibitors of Plasmodium falciparum (HB3) proliferation (AID 743324; active = well fitted curve in the direction sought with a large enough effect; an effect the other way counts as inactive or inconclusive;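 note: 100% = DMSO vehicle wells and 0% = artemisinin-treated control wells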); details: Plasmodium falciparum HB3 blood-stage proliferation; at 28.7 µM (top of the series)
Outline: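 P. falciparum HB3 grown in erythrocytes (0.3% parasitemia, 2.5% hematocrit final) with compound for 72 h at 37 C, 5% CO2. Parasite DNA detected by SYBR Green after saponin/triton lysis overnight; normalized to 0.29 uM artemisinin and DMSO.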

[15] = Ebola virus entry assay, green channel fluorescence
[16] = qHTS assay for cell viability of HEK293 cells (AID 743288; active = well fitted curve in the direction sought with a large enough effect; an effect the other way counts as inactive or inconclusive; note: % is set by controls: 0 for no effect and ±100 for the full control effect; nearly all actives have a fitted effect of over 50% in size); details: ATP luminescence (CellTiter-Glo), 18 h; max response: stronger effect = lower value
Outline: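 The Tox21 protocol used parental HEK293 cells treated for 18 h at 37 C with compounds delivered by pintool; ATP-coupled luminescence after 30 min at room temperature gave viability.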

[17] = qHTS assay for cell viability of the p53RE-bla HCT-116 cell line (AID 743292; active = well fitted curve in the direction sought with a large enough effect; an effect the other way counts as inactive or inconclusive; note: potency is the fitted concentration of half-maximal effect; nearly all actives have a fitted effect of over 55% in size)
Outline: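 Quantitative high-throughput format: compounds in DMSO were pinned onto p53RE-bla HCT-116 cells (4,000/well) and incubated 16 h at 37 C. Total intracellular ATP, read by CellTiter-Glo luminescence, reflects viable cell number.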
Throughout, for efficacy: 0% is about no effect.

With O=c1[nH]c2ccccc2n1CCCN1CCC(n2c(=O)[nH]c3cc(Cl)ccc32)CC1 the outcome [1] was “inactive”, the outcome [2] was “inactive” and the outcome [3] was “inactive”. The max response [4] was -7.84% (inactive) and 21.7% (inactive), the parasite growth, % of DMSO control [5] was 26.8% and the parasite growth remaining, % of DMSO control (lower = more inhibition) [6] was 52.4%. For the same compound, the parasite growth, % of control (lower = inhibition) [7] was 31.2%, the growth, % of control [8] was 14% and the efficacy [9] was 125% (inactive). The AC50 [10] was 39.8 µM (active) and the AC50 [11] was 25.1 µM (active).
For CN1C[C@H](CNC(=O)OCc2ccccc2)C[C@@H]2c3cccc4c3c(cn4C)C[C@H]21, the outcome [1] was “inactive”, the outcome [2] was “inactive” and the outcome [3] was “inactive”. For the same compound, the max response [4] was -4.3% (inactive), the efficacy [9] was 74.4% (inactive) and the AC50 [10] was 6.31 µM (active). For the same compound, the AC50 [11] was 3.98 µM (active).
In the case of Fc1ccc(C(OCCN2CCN(CCCc3ccccc3)CC2)c2ccc(F)cc2)cc1, the outcome [1] was “inactive”, the outcome [2] was “inactive” and the outcome [3] was “inactive”. The parasite growth, % of DMSO control [5] was 5.99%, the parasite growth remaining, % of DMSO control (lower = more inhibition) [6] was 9.78% and the parasite growth, % of control (lower = inhibition) [7] was 10.9%. The growth, % of control [8] was 86.1%, the efficacy [9] was -187% (inactive) and the AC50 [10] was 3.98 µM (active). For the same compound, the AC50 [11] was 2.82 µM (active).
In the case of CN1C(=S)CN=C(c2ccccc2)c2cc(Cl)ccc21, the max response [4] was -6.22% (inactive), the efficacy [9] was 37% (inactive) and the outcome [10] was “inactive”. For the same compound, the outcome [11] was “inactive”.
In the case of Cc1cc2c(C(C)C)c(O)c(O)c(C=O)c2c(O)c1-c1c(C)cc2c(C(C)C)c(O)c(O)c(C=O)c2c1O, the max response [4] was 0.673% (inactive), the efficacy [9] was 104% (inactive) and the AC50 [10] was 39.8 µM (active). For the same compound, the outcome [11] was “inactive”.
COC1(CS(=O)c2ccccc2)CCN(CCc2c[nH]c3ccc(F)cc23)CC1 (configuration not stated) gave a remaining parasite growth % (stronger effect = lower value) [12] of 23.6%, an activity, percent of control [13] of 44.5% and a remaining proliferation (% of control), lower = more inhibition [14] of 10%. It also gave a parasite growth, % of DMSO control [5] of 36.7%, a parasite growth remaining, % of DMSO control (lower = more inhibition) [6] of 55.9% and a parasite growth, % of control (lower = inhibition) [7] of 66.8%. It also gave a growth, % of control [8] of 35.7%.
For O=c1c(O)c(-c2ccc(O)c(O)c2)oc2cc(O)cc(O)c12, the max response [4] was 43.6% (inactive) and 2.58% (inactive) and 14.8% (inactive), the parasite growth remaining, % of DMSO control (lower = more inhibition) [6] was 39% and the efficacy [9] was -18.8% (inactive). The outcome [10] was “inactive” and the outcome [15] was “inactive”.
In the case of O=c1oc2ccccc2c(O)c1C(CC(O)c1ccc(-c2ccc(Br)cc2)cc1)c1ccccc1 (configuration not stated), the max response [4] was -15.4% (inactive), the max response [16] was -5.59% (inactive) and the Potency [17] was 31.6 µM (active). The efficacy [9] was 92.1% (inactive), the outcome [10] was “inactive” and the outcome [11] was “inactive”.
With CCCCC/C=C\C/C=C\C/C=C\C/C=C\CCCC(=O)NC1CC1 the max response [4] was 45.8% (inactive), the remaining parasite growth % (stronger effect = lower value) [12] was 6.79% and the activity, percent of control [13] was 5.26%. For the same compound, the remaining proliferation (% of control), lower = more inhibition [14] was 3.08%.
In the case of COc1ccc(C(=O)c2c(C)n(CCN3CCOCC3)c3ccccc23)cc1, the max response [4] was 6.23% (inactive) and 9.75% (inactive), the remaining parasite growth % (stronger effect = lower value) [12] was 111% and the activity, percent of control [13] was 102%. It also gave a remaining proliferation (% of control), lower = more inhibition [14] of 94.6%, a parasite growth, % of DMSO control [5] of 90.6% and a parasite growth remaining, % of DMSO control (lower = more inhibition) [6] of 95.8%. The growth, % of control [8] was 93.4%, the efficacy [9] was -40.9% (inactive) and the AC50 [10] was 39.8 µM (active). For the same compound, the outcome [11] was “inactive”.
With O=C1NCN(c2ccccc2)C12CCN(CC1COc3ccccc3O1)CC2 (configuration not stated) the outcome [1] was “inactive”, the outcome [2] was “inactive” and the outcome [3] was “inactive”. The max response [4] was -1.23% (inactive) and 22.3% (inactive), the efficacy [9] was -42.1% (inactive) and the outcome [10] was “inactive”. For the same compound, the outcome [11] was “inactive”.
With C[C@@H]1[C@@H](C(=O)C[C@H]2O[C@@H]3O[C@]4(C)CC[C@@H]5[C@H](C)CC[C@@H]([C@H]2C)[C@@]35OO4)O[C@@H]2O[C@]3(C)CC[C@H]4[C@H](C)CC[C@@H]1[C@@]24OO3 the Potency [4] was 6.6 nM (active), the remaining parasite growth % (stronger effect = lower value) [12] was -0.0732% and the activity, percent of control [13] was -0.0237%. It also gave a remaining proliferation (% of control), lower = more inhibition [14] of 0.763%, a parasite growth, % of DMSO control [5] of 20.5% and a parasite growth remaining, % of DMSO control (lower = more inhibition) [6] of 7.59%. It also gave a growth, % of control [8] of 29.5%.
